Assay results as given in PubChem BioAssay AID1347043 (National Center for Advancing Translational Sciences (NCATS), 2019).
Out of some 76,000 compounds screened, about 1,900 (2.5%) were called active. Inconclusive results (about 5%) are left out. The entries come from a sample that favours actives as a whole. A number with no mark means an inactive call. The call rests on the fitted dose curve; in most records, active means well fitted inhibition curve with a large enough effect; inconclusive means small, poorly fitted or top-dose-only effect; inactive means flat fitted curve, though single readings scatter.

Molecular target: Luciferin 4-monooxygenase (Photinus pyralis) (UniProt P08659)
Sequence (P08659 whole entry, looked up): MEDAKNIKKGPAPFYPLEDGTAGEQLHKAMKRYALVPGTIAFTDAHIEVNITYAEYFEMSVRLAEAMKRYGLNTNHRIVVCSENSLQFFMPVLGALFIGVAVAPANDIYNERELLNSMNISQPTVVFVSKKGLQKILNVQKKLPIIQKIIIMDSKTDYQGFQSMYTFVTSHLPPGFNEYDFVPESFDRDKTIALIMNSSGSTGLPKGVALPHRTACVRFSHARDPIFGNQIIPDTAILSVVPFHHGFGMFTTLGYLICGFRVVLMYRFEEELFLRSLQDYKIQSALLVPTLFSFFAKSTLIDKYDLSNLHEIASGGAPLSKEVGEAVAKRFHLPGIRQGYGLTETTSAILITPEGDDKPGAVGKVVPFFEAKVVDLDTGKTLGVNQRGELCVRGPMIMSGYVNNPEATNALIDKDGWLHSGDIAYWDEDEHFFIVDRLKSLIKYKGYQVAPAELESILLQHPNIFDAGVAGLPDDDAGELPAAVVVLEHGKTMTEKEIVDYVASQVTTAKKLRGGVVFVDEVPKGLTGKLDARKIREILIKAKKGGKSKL
Assay: Firefly luciferase inhibition profiling of diverse chemical library using quantitative high-throughput screening; further: nearly all actives have a fitted effect of over 65% in size
Details: purified P. pyralis luciferase, luminescence, biochemical; series mostly up to 172 µM; activity change, negative = inhibition: at the top concentration
From the text: Firefly (Photinus pyralis) luciferase is one of the most commonly used transcriptional reporters for a number of reasons. It is considered one of the more dynamically responsive reporters - that is, responsive to changes in reporter transcription - as it requires no post-translational modifications and is enzymatically active directly after protein synthesis (Wood, 1998). Additionally, the half-life of the luciferase protein is short relative to other reporter-gene products (Wood, 1995). Whereas reporters with long half-lives potentially allow for increased signal due to accumulation of reporter-gene product, once accumulated in the cell, dynamic changes in reporter-gene expression may be difficult to detect(Fan and Wood, 2007; Almond et al., 2004). It has been shown that wild-type P. pyralis luciferase has a half-life of approximately four hours in mammalian cells (Thompson et al., 1991). Firefly luciferase reporter-gene assays are also generally considered one of the most sensitive assay types (Wood, 1995; Wood, 1998). Although light produced in a bioluminescence reaction is of lower intensity than that produced during fluorescence emission, this is offset by little to no background light inherent to luminescent assays. Thus the luciferase reporter can be expressed at much lower levels than fluorescent proteins while still providing robust signal. However, it was initially observed, in 1991, by Thompson et al., that compounds that resemble the substrates of firefly luciferase (FLuc) can act as competitive inhibitors of the enzyme, and that these compounds, upon interaction with luciferase in the cell, can actually stabilize the protein and increase its half-life. Accumulated intracellular FLuc protein can be measured as an increase in luminescence signal, upon addition of detection reagents (which contain high concentrations of FLuc substrates) commonly used in high-throughput screening. In cell-based reporter gene assays that use FLuc as the reporter gene to quantitate the potential influence of a given compound against the target biology, this apparent increase in luminescence can mistakenly be interpreted as identification of a compound that is active against the target of interest. FLuc inhibitory compounds that stabilize the FLuc protein will give an identical read-out, making it difficult to distinguish compounds that are active against the target from those active against FLuc. In summary, the results generated here constitutes a valuable resource for the scientific community and provides insight on identifying compounds with inhibitory activity for the commonly-used reporter, firefly luciferase. References: -Almond, B., Zdanovsky, A., Zdanovskaia, M., Ma, D., Stecha, P., Paguio, A., Garvin, D., and Wood, K. (2004). Introducing the Rapid Response Reporter Vectors. Promega Notes 87, 18-22. -Fan, F., and Wood, K.V. (2007). Bioluminescent assays for high-throughput screening. Assay Drug Dev Technol 5, 127-136. -Thompson, J.F., Hayes, L.S., and Lloyd, D.B. (1991). Modulation of firefly luciferase stability and impact on studies of gene regulation. Gene 103, 171-177. -Wood, K.V. (1998). The chemistry of bioluminescent reporter assays. Promega Notes 65, 14-20. -Wood, K.V. (1995). Marker proteins for gene expression. Curr Opin Biotechnol 6, 50-58.
Reagents: 50mM Tris acetate, pH 7.5; 10mM Mg acetate; 10uM D-luciferin (Sigma #L9504); 10uM ATP; 0.01% Tween-20; 0.05% BSA; 10nM P. pyralis luciferase (Sigma #L9506) Control compounds used were two known firefly luciferase inhibitors (compounds (2) and (5) in Auld et al., 2010), and DMSO. Assay Summary: Three microliters containing firefly luciferase substrates in buffer (final concentrations: 50mM Tris acetate, pH 7.5, 10mM Mg acetate, 0.01% Tween-20, 0.05% BSA, 10uM D-luciferin, and 10uM ATP) are dispensed into each well of a Greiner white, solid-bottom 1536-well format plate using a flying reagent dispenser (FRD). […]
On the % scale 0 is the no-effect control and ±100 the full control effect.

Structure (SMILES) | Potency | activity change, negative = inhibition
Cc1cccc(C(=O)N2[C@H]3CC[C@@H]2c2cnc(-c4ccccc4)nc2C3)c1 |  | 2.26% [at 115 µM]
COc1ccc(C(=O)NC[C@H]2C[C@@H]3CCN2C[C@@H]3c2cc(-c3ccccc3)nn2C)cc1 |  | -3.92%
COc1cccc(Nc2cc3c(cn2)CN(C)CCN3C)c1 | 39.8 µM (active) | 
C=CCN(C)C[C@H]1CN2CC[C@H]1C[C@@H]2CNC(=O)Nc1cccc(SC)c1 |  | -10.3%
C#C[C@H]1CN2CC[C@H]1C[C@@H]2COC(=O)Nc1cc(OC)cc(OC)c1 |  | -16.9%
O=C(Nc1ccccc1)N1C[C@@H]2C[C@H](C1)c1c(-c3ccc(Cl)cc3)ccc(=O)n1C2 |  | 5.39%
COc1cc2c(cc1OCc1ccncc1)NC(=O)C21CCN(c2ncc(F)cn2)CC1 |  | -12.5%
Cc1ccc(C(=O)NC[C@H]2C[C@@H]3CCN2C[C@@H]3c2cc(-c3ccco3)nc(C)n2)cc1 |  | 10.1%
COc1ccc(C(=O)N2[C@H]3CC[C@@H]2c2cnc(-c4ccccc4)nc2C3)c(OC)c1 |  | 4.83% [at 115 µM]
Cc1ccc(C(=O)N2[C@H]3CC[C@@H]2c2cnc(-c4ccccc4)nc2C3)c(C)c1 | 20 µM (active) | 
